In ChEMBL document CHEMBL2218924, “A broad activity screen in support of a chemogenomic map for kinase signalling research and drug discovery” (Biochem J, 2013):

Key:
[1] = molecular target: Mitogen-activated protein kinase 11 (Homo sapiens) (UniProt Q15759); settings: at 1 µM
[2] = molecular target: Mitogen-activated protein kinase 11 (Homo sapiens) (UniProt Q15759); settings: at 10 µM
[3] = molecular target: T1, Mitogen-activated protein kinase 13 (Homo sapiens) (UniProt O15264); settings: at 10 µM
T1 sequence (whole entry): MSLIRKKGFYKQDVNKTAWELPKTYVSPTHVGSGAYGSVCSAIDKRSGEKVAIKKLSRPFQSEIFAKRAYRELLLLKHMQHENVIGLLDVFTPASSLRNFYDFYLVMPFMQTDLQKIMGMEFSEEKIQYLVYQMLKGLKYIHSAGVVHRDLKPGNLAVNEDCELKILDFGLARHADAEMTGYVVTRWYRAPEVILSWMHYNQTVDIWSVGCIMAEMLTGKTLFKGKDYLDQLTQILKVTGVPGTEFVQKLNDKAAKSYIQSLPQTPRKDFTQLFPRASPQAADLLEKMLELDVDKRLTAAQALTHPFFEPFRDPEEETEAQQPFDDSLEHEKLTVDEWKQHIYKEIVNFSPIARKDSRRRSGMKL

[4] = molecular target: T2, Serine/threonine-protein kinase Sgk1 (Homo sapiens) (UniProt O00141); settings: at 1 µM
T2 sequence (whole entry): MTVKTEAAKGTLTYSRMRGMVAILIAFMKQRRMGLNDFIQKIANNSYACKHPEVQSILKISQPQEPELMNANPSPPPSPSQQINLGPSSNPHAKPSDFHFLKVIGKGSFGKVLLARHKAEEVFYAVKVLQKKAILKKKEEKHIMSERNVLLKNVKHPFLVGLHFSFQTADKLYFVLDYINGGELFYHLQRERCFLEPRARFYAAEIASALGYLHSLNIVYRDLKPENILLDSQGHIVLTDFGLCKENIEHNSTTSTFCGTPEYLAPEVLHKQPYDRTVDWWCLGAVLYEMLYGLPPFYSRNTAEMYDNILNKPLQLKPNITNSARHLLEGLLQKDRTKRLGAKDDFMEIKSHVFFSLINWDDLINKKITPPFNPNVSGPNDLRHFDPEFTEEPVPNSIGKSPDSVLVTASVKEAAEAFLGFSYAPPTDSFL

[5] = molecular target: T2, Serine/threonine-protein kinase Sgk1 (Homo sapiens); settings: at 10 µM
[6] = molecular target: T3, Serine/threonine-protein kinase Sgk2 (Homo sapiens) (UniProt Q9HBY8); settings: at 1 µM
T3 sequence (whole entry): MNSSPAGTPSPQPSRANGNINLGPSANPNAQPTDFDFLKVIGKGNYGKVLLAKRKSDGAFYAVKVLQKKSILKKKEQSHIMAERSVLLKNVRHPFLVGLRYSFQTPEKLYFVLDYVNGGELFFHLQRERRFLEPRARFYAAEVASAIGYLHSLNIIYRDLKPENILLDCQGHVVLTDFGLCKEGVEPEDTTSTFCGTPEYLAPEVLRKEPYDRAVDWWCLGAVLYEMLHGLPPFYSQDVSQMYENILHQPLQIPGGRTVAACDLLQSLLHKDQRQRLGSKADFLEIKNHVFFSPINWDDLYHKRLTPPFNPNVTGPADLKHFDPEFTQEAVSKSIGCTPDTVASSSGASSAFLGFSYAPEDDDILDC

[7] = molecular target: T3, Serine/threonine-protein kinase Sgk2 (Homo sapiens); settings: at 10 µM
[8] = molecular target: T4, Serine/threonine-protein kinase Sgk3 (Homo sapiens) (UniProt Q96BR1); settings: at 10 µM
T4 sequence (whole entry): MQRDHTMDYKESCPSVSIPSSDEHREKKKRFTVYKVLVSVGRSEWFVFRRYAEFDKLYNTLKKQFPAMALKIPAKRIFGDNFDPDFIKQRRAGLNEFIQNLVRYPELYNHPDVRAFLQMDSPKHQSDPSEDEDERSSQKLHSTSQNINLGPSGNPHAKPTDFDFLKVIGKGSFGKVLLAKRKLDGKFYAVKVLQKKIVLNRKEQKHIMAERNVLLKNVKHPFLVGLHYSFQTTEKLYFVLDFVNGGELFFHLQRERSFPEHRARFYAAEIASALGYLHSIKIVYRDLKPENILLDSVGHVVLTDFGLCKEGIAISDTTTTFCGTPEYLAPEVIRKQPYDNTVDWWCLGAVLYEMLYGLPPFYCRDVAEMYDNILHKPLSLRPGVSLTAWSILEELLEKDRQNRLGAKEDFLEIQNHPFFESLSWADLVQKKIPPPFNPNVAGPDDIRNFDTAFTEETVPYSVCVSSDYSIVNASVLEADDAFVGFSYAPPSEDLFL

[9] = molecular target: Serine/threonine-protein kinase SIK1 (Homo sapiens) (UniProt P57059); settings: at 1 µM
[10] = molecular target: T1, Mitogen-activated protein kinase 13 (Homo sapiens); settings: at 1 µM

Chain of Serine/threonine-protein kinase SIK1 (Homo sapiens) (P57059 whole entry): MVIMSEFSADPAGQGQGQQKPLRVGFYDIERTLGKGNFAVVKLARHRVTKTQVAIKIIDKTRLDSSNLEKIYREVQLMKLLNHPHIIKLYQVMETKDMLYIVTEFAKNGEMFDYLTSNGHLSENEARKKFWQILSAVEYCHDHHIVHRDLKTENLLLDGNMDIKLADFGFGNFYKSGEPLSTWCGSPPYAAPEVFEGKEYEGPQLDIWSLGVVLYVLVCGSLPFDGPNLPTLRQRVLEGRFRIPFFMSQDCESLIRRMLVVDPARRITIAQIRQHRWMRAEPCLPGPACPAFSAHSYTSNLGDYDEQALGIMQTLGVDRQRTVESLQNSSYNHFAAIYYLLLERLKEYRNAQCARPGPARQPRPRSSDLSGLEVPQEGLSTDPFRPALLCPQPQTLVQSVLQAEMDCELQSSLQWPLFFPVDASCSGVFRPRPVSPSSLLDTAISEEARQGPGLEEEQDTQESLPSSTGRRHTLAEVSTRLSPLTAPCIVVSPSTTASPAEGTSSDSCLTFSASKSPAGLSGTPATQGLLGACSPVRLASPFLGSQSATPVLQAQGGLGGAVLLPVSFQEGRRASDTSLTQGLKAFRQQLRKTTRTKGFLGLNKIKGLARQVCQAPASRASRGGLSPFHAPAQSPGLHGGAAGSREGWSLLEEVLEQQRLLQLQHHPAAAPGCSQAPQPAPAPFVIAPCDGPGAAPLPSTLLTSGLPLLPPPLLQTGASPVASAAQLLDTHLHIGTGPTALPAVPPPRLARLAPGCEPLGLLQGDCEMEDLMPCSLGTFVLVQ
Chain of Mitogen-activated protein kinase 11 (Homo sapiens) (Q15759 whole entry): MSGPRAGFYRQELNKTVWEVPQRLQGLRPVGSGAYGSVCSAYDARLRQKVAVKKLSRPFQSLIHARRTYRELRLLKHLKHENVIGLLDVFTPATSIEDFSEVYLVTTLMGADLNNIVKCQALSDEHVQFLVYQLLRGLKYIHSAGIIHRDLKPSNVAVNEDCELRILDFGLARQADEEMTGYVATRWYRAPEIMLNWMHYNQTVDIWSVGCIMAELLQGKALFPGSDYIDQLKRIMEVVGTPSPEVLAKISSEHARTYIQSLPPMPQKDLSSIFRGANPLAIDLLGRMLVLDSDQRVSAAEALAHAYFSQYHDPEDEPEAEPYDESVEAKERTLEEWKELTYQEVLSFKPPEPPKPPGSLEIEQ

O=C1Nc2ccc(Cl)cc2/C1=C/c1cc(Cl)c(O)c(Cl)c1
residual activity [1]: 88%
residual activity [2]: 67%
residual activity [3]: 93%
residual activity [4]: 64%
residual activity [5]: 69%
residual activity [6]: 84%
residual activity [7]: 55%
residual activity [8]: 81%
residual activity [9]: 72%

CC(C)[C@H](CO)Nc1nc(Nc2cc(N)cc(Cl)c2)c2ncn(C(C)C)c2n1
residual activity [1]: 119%
residual activity [2]: 99%
residual activity [6]: 95%
residual activity [7]: 51%
residual activity [8]: 92%

Nc1ncnc2[nH]nc(Nc3ccc(F)cc3)c12
residual activity [1]: 103%
residual activity [10]: 103%
residual activity [3]: 94%
residual activity [4]: 94%
residual activity [5]: 74%
residual activity [6]: 113%
residual activity [7]: 43%
residual activity [8]: 80%
residual activity [9]: 48%

O=c1c(-c2ccc(F)cc2)c(-c2ccncc2)[nH]n1-c1ccc(Cl)cc1
residual activity [1]: 23%
residual activity [2]: 5%
residual activity [5]: 101%
residual activity [9]: 141%

Nc1ncnc2c1c(-c1ccc(Oc3ccccc3)cc1)cn2C1CCCC1
residual activity [1]: 87%
residual activity [2]: 75%
residual activity [10]: 95%
residual activity [4]: 110%
residual activity [5]: 111%
residual activity [6]: 98%
residual activity [7]: 78%
residual activity [8]: 86%
residual activity [9]: 78%

Nc1nc(Nc2ccc(S(N)(=O)=O)cc2)nn1C(=O)c1c(F)cccc1F
residual activity [1]: 102%
residual activity [2]: 77%
residual activity [3]: 31%
residual activity [4]: 124%
residual activity [5]: 75%
residual activity [7]: 49%
residual activity [8]: 79%
residual activity [9]: 50%

O=C1Nc2ccccc2/C1=C\c1c(Cl)[nH]c2ccccc12
residual activity [1]: 99%
residual activity [7]: 77%
residual activity [8]: 79%
residual activity [9]: 120%

NC(=O)c1cccc(-c2cc(Nc3ccc(OC(F)(F)F)cc3)ncn2)c1
residual activity [3]: 96%
residual activity [5]: 159%
residual activity [6]: 92%
residual activity [7]: 92%
residual activity [9]: 96%

NCCNc1ncc(C(N)=O)c(Nc2cccc(C(F)(F)F)c2)n1
residual activity [2]: 104%
residual activity [10]: 114%
residual activity [3]: 101%
residual activity [4]: 81%
residual activity [5]: 129%
residual activity [6]: 82%
residual activity [7]: 78%
residual activity [8]: 66%
residual activity [9]: 63%

O=C1NC(=O)C(c2c[nH]c3ccccc23)=C1c1c[nH]c2ccccc12
residual activity [3]: 99%
residual activity [4]: 76%
residual activity [5]: 65%
residual activity [6]: 78%
residual activity [7]: 29%
residual activity [9]: 81%

O=c1cc(N2CCOCC2)oc2c(-c3ccccc3)cccc12
residual activity [10]: 101%
residual activity [3]: 71%
residual activity [4]: 75%
residual activity [8]: 74%

N#C/C(=C\c1ccc(O)c(O)c1)C(=O)NCc1ccccc1
residual activity [10]: 125%
residual activity [4]: 79%
residual activity [5]: 32%
residual activity [6]: 61%
residual activity [7]: 17%
residual activity [8]: 73%
residual activity [9]: 88%

Oc1cccc(-c2nc(N3CCOCC3)c3oc4ncccc4c3n2)c1
residual activity [7]: 66%
residual activity [9]: 91%

COc1ccc(COc2ccc(Cc3cnc(N)nc3N)cc2OC)cc1
residual activity [6]: 108%

COc1ccc(Cl)cc1NC(=O)Nc1cc(C)nc2ccccc12
residual activity [4]: 80%
residual activity [5]: 73%
residual activity [8]: 78%
residual activity [9]: 93%

c1ccc(-c2cnc(Nc3ccc(OCCN4CCCC4)cc3)s2)cc1
residual activity [10]: 103%
residual activity [3]: 103%
residual activity [9]: 53%

O=C1C(Cl)=C(N2C(=O)CCC2=O)C(=O)c2ccccc21
residual activity [2]: 92%
residual activity [10]: 95%
residual activity [3]: 92%
residual activity [4]: 90%
residual activity [5]: 100%
residual activity [7]: 97%
residual activity [8]: 82%
residual activity [9]: 122%
